# Test results reported in PubChem BioAssay AID624483 (NMMLSC, 2012).
# Among all 360,000 compounds or so, about 11,000 (3.1%) were called active. Roughly 2% stayed inconclusive and do not appear here. No stated cut-off is given here; in the data, active means fluorescence intensity above about 16000; inconclusive means no clear call, values can overlap the other calls; inactive means below that. Only a selection was taken, and actives are over-represented in it overall.
# Experiment: compound fluorescence in toxin protease inhibitor counterscreen, primary screen, artefact control for toxin protease inhibitor project, biochemical, multiplex microsphere, HTS (AID 624483)
# Details: compound autofluorescence counterscreen, microsphere flow cytometry; hits give high values
row,SMILES,fluorescence intensity
1,CCCNC(=O)C1(C)CCCN(C(=O)c2oc3ccccc3c2C)C1 (configuration not stated),3630 (inactive)
2,COC(=O)CNC(=O)c1ccc2c(c1)S(=O)(=O)c1ccccc1C2=O,2970 (inactive)
3,CC(=O)C1=C(C)NC(=O)NC1c1ccc2c(c1)OCO2 (configuration not stated),4750 (inactive)
4,CCC1(CC)NC(=O)N(Cc2nc3ccccc3s2)C1=O,3380 (inactive)
5,O=c1c([N+](=O)[O-])cccn1Cc1ccc(F)cc1Cl,4380 (inactive)
6,CCNC(=O)C1(C)CCCN(C(=O)c2c(C)noc2C)C1 (configuration not stated),2990 (inactive)
7,COc1ccc(CNC(=O)C2CCCC2)cc1,5540 (inactive)
8,COc1cccc(NC(=O)N2CCCC2C(=O)NC2CCCCC2)c1 (configuration not stated),6160 (inactive)
9,COc1ccc(Cl)cc1-c1cc(C(=O)Nc2cc(OC)c(OC)c(OC)c2)[nH]n1,3880 (inactive)
10,O=C(NC(=S)Nc1ccc(NC(=O)c2cccs2)cc1)c1ccc([N+](=O)[O-])cc1,8970 (inactive)
11,CC(=O)NC(c1cccs1)c1cc(Br)c2cccnc2c1O (configuration not stated),3590 (inactive)
12,O=C(NCC(O)c1nc2ccccc2[nH]1)c1ccc(Br)cc1 (configuration not stated),5430 (inactive)
13,Cc1sc(NC(=O)c2ccc3ncsc3c2)c(C(N)=O)c1C,5240 (inactive)
14,COc1ccc(NC(=O)c2sc(=O)n(Cc3ccc(S(=O)(=O)N(C)C)cc3)c2C)cc1,5230 (inactive)
15,COCCOC(=O)c1sc(=S)n(CCOC)c1N,23500 (active)
16,CCOC(=O)C1CCN(C(=O)Cn2cc(C#N)c3ccccc32)CC1,3760 (inactive)
17,COc1cccc(C(=O)Nc2cc3c(cc2Br)OCCCO3)c1,7110 (inactive)
18,CCS(=O)(=O)C1=NSC2=NC(=O)/C(=C\c3ccc(OS(=O)(=O)c4ccccc4)cc3)C(=N)N21,4230 (inactive)
19,Cc1nnc(SCC(=O)Nc2ccc(S(=O)(=O)Nc3ccc(Cl)nn3)cc2)s1,5340 (inactive)
20,CCC/C(O)=C1\C(=O)CC(C)(C)CC1=Nc1ccccc1OC,2780 (inactive)
21,CCOc1ccc(C(=O)Nc2nccs2)cc1[N+](=O)[O-],2430 (inactive)
22,Cc1cc2nc(-c3ccco3)c(Cc3cccc(F)c3)n2c(C)c1Br,5860 (inactive)
23,CN(C)CCNC(=O)C(C(=O)c1ccccc1)n1ccccc1=O (configuration not stated),23600 (active)

row,SMILES,fluorescence intensity
1,COC(=O)c1ccc(CSc2nncn2N)cc1,4020 (inactive)
2,CC(C)(C)c1ccc(CN2C(=O)c3ccccc3S2(=O)=O)cc1,3970 (inactive)
3,CCOC(=O)C1CCN(Cc2nnc(-c3cccc(Br)c3)o2)CC1,3660 (inactive)
4,Brc1ccc2nc(-c3ccccc3)c(Cc3ccccc3)n2c1,6060 (inactive)
5,CCC1(C)N(O)C(C)(C)C(c2ccc(OC)cc2)=[N+]1[O-] (configuration not stated),5620 (inactive)
6,CCn1c(CC(=O)Nc2ccccc2)nnc1SCC(=O)N1CCOCC1,6500 (inactive)
7,Cc1nnsc1S(=O)(=O)Cc1ccccc1Cl,22200 (active)
8,CC(Oc1ccc(Cl)cc1)C(=O)OCC(=O)Nc1ncc(Cl)cc1Cl (configuration not stated),2090 (inactive)
9,CCN(CC)C(=O)CSc1nc2ccccc2o1,2780 (inactive)
10,CCOC(=O)c1cnc(COc2ccccc2Cl)[nH]c1=O,5960 (inactive)
11,CC1(Oc2ccccc2-c2ccno2)CCN(Cc2ccc(-c3ccccc3)o2)C1 (configuration not stated),3970 (inactive)
12,Cc1ccc2nc(-c3ccc(SCC(=O)Nc4cc(C)on4)nc3)[nH]c2c1,2760 (inactive)
13,CCNC(=S)N1CCN(C(=O)c2ccco2)CC1,21900 (active)
14,CCCN(CCC)c1nc2c(C)cccn2c(=O)c1/C=C1/SC(=S)N(Cc2ccco2)C1=O,25600 (active)
15,Cc1cccc(NC(=O)N(Cc2cc3cc(C)cc(C)c3[nH]c2=O)CC2COCCO2)c1 (configuration not stated),11500 (inactive)
16,COC(=O)CCSc1nccn1Cc1ccccc1,20500 (active)
17,Clc1ncn(CCOc2ccccc2)c1Cl,3990 (inactive)
18,O=C1NC(O)CCN1C1CC(O)C(CO)O1 (configuration not stated),6570 (inactive)
19,COc1ccc(Br)c(Cn2c(C)c(C(=O)NCc3cccs3)sc2=O)c1,5140 (inactive)
20,O=C(Nc1ccc(Cl)cn1)c1cnn2cccnc12,4840 (inactive)
21,CCN(Cc1nc2ccccc2c(=O)[nH]1)Cc1cc(=O)oc2cc(C)c(C)cc12,22700 (active)
22,Cc1ccc(S(=O)(=O)N(CC(=O)NCCSC2CCCCC2)c2ccccc2F)cc1,7650 (inactive)
23,O=C(c1noc2c1CCCC2)N1CCc2ccccc2C1,3010 (inactive)

row,SMILES,fluorescence intensity
1,COc1ccc2oc(N)nc2c1,2890 (inactive)
2,CC(C)(C)c1nnc(N/N=C/c2ccc(O)cc2)n(N)c1=O,9530 (inactive)
3,Cc1cc(Cl)nc(NC(=O)Nc2cccc(Cl)c2)n1,3440 (inactive)
4,Cc1cc(C)c2cc(CN(Cc3cccs3)Cc3nnnn3CC3CCCO3)c(=O)[nH]c2c1 (configuration not stated),11000 (inactive)
5,Cc1nc2c(OCC(=O)C(C)(C)C)cccn2c1N(C)Cc1cccs1,2880 (inactive)
6,Cc1ccccc1SCC(=O)OCC(=O)N1CC(=O)Nc2ccccc21,3940 (inactive)
7,CCCNC(=O)C1(C)CCN(C(=O)c2ccccc2OC(F)(F)F)C1 (configuration not stated),3700 (inactive)
8,Cc1oc2c(c1C(=O)N1CCOCC1)C(=O)c1ccccc1C2=O,5580 (inactive)
9,O=C(NC1CCCCCCC1)c1cccs1,3700 (inactive)
10,COc1ccccc1NC(=O)CSc1nc2sc(C)c(C)c2c(=O)n1Cc1ccco1,22300 (active)
11,CC(=O)c1cc2c(cc1N)OCO2,22400 (active)
12,Cc1occc1C(=O)Nc1cccc(Cn2cccn2)c1,16800 (active)
13,C#CC(C)(C)NC(=O)CSc1nc2c(c(=O)n(C)c(=O)n2C)n1CCCC,5580 (inactive)
14,CC(C)(C)S(=O)(=O)N1Cc2cc(CO)cc(CCO)c2[C@H]1CCO,3670 (inactive)
15,Cc1ccccc1CSc1nnc(-c2ccccn2)n1N,16200 (active)
16,CCCCOc1ccc(NC(=O)CSCC(=O)OCC)cc1,21000 (active)
17,O=C(Nc1ccc(N2CCN(C(=O)C3CC3)CC2)cc1)c1cccs1,2520 (inactive)
18,CCN(c1ccccc1)S(=O)(=O)c1ccc(NC(=O)C(C)(C)C)cc1,23900 (active)
19,CC(=NCc1ccc2c(c1)OCO2)c1c(O)[nH]c(=O)[nH]c1=O,4690 (inactive)
20,COc1ccccc1N1CCN(Cc2cc(OC)c3c(c2)OCO3)CC1,3350 (inactive)
21,CCN(CC)CC1(O)CCN(C(=O)c2ccc(Cl)c(Cl)c2)CC1,4500 (inactive)
22,OC(c1ccc(Cl)c(F)c1)c1ncc(-c2ccccc2Cl)[nH]1 (configuration not stated),3970 (inactive)
23,Cc1ccc2[nH]c(=O)c(CN(CCCN(C)C)C(=O)Nc3cccc(Cl)c3)cc2c1,21500 (active)

row,SMILES,fluorescence intensity
1,Cc1ccc(C(=O)O)c(NC=O)c1OCc1ccccc1,4160 (inactive)
2,C=C(C)C(=O)O[C@H]1C/C(C)=C\C(=O)/C=C(\C)[C@H](O)[C@@H]2OC(=O)C(=C)[C@@H]21,2760 (inactive)
3,CC1(C(=O)Nc2cccc3cccnc23)CCN1C(=O)CCC1CCCC1 (configuration not stated),3540 (inactive)
4,CC(C)(C)N1C(=O)c2c(C(=O)OCc3ccccc3)[nH]c(-c3ccccc3)c2C1=O,5800 (inactive)
5,CC1=C(C(=O)N2CCOCC2)CC(CC(=O)NCC2CCCCC2)C(=O)N1Cc1ccc(F)cc1 (configuration not stated),3780 (inactive)
6,COc1cccc(N(CC(=O)NC2CCCC2)C(=O)Cn2nnc(-c3ccc(C)cc3)n2)c1,20000 (active)
7,COc1cc(NC(=O)C2CC(c3ccccc3O)=NO2)c(OC)cc1Cl (configuration not stated),3150 (inactive)
8,CCOc1ccc(OCc2cccc(C(=O)N(CC)CC)c2)cc1,2210 (inactive)
9,CC(OC(=O)CNC(=O)c1ccco1)C(=O)Nc1ccc(Cl)cn1 (configuration not stated),4920 (inactive)
10,CCc1cc(=O)oc2cc(C)cc(OC(C)C(=O)O)c12 (configuration not stated),22000 (active)
11,CCCCOc1ccc(CSC(=N)N)cc1[N+](=O)[O-],2600 (inactive)
12,CCc1nc2ccc(C(=O)Nc3cccc(OC)c3)cn2c1N(CCC(C)C)CCN(C)C,3940 (inactive)
13,CC1(C(=O)NS(=O)(=O)c2cccs2)CCN1C(=O)Cc1ccc(-c2ccccc2)cc1 (configuration not stated),3400 (inactive)
14,C=CCn1c(CC(=O)Nc2cccc(OC)c2)nnc1SCC(=O)NC1CCCCC1,21000 (active)
15,O=S(=O)(NCCc1ccncc1)c1ccccc1,3020 (inactive)
16,COc1ccc(OCc2ccc(-c3nc4ccccc4c(=O)n3N)o2)cc1,2450 (inactive)
17,Nc1nc(SCc2cccc(Br)c2)n[nH]1,3680 (inactive)
18,Cc1ccc(N2CCN(/N=C/c3cccs3)CC2)cc1,15100 (inactive)
19,Cc1cc2ccccn2c1C(=O)c1cccc(F)c1,3460 (inactive)
20,CC(CC(=O)Nc1ccc(F)cc1F)S(=O)(=O)c1ccc2c(c1)NC(=O)CO2 (configuration not stated),6050 (inactive)
21,CC(C)CNC(=S)NNC(=O)c1nn(C)cc1Cl,8820 (inactive)
22,CCN(c1ccccc1)S(=O)(=O)c1ccc(N)cc1,5250 (inactive)
23,CC1=C(C(=O)Nc2ccc(Cl)cc2)C(c2ccco2)NC(=O)N1 (configuration not stated),21000 (active)
